Consider 40 molecules from PubChem BioAssay (Tox21).

Results filed as inconclusive are left out. Values without a mark were called inactive. The source made the active and inactive calls. Calls follow the shape of the dose curve; as a rule, active = well fitted cell-killing curve with a large enough effect in the repeat runs; inconclusive = weak or mixed curves, or effect the other way; inactive = flat fitted curve, though single readings scatter.
% is scaled to controls: 0 for no effect and ±100 for the full control effect.

This experiment is described as follows: qHTS assay to identify small molecule agonists of the constitutive androstane receptor (CAR) signaling pathway - cell viability counter screen (AID 1224836). Also: nearly all actives have a fitted effect of over 45% in size. Conditions: HepG2-CYP2B6-hCAR viability, CellTiter-Fluor, 23 h, PK11195 added to every well; series mostly up to 92.4 µM. The text has this:
U.S. Tox21 Program National Center for Advancing Translational Sciences [NCATS] NIH Chemical Genomics Center [NCGC] U.S. Environmental Protection Agency [EPA] National Institutes of Environmental Health Sciences [NIEHS] National Toxicology Program [NTP] U.S. Food and Drug Administration [FDA] Tox21 Assay Overview: The constitutive androstane receptor (CAR) is a nuclear receptor which regulates multiple drug metabolizing enzymes (DMEs) and transporters. Activating CAR will generally increase the transcription and subsequent translation of CYP2B6 and CYP3A4. These two DMEs represent about 50% of the drug metabolizing potential in the body. […] Recently, there have also been studies performed indicating CARs role in energy metabolism and cancer therapy. Therefore, inducing CARs activity could have a potential effect on diabetes and cancer. Identifying environmental toxins and compounds which modulate CAR, through the use of the Tox21 10K compound collection, will be an important step in determining the toxicity and potential therapeutic effects these factors will have on the human body. To differentiate true CAR agonists from cytotoxic substances, the assay is multiplexed with a cell viability assay.
Tox21 Assay Protocol Summary: A double-stable (hCAR and CYP2B6-2.2kb) transfected cell line, derived from human hepatoma (HepG2) cells, was utilized for the duration of the quantitative high-throughput screens. The HepG2-CYP2B6-hCAR cells were dispensed at 2500 cells/4 uL/well in 1536-well white solid bottom plates using a Multidrop Combi. After the assay plates were incubated at 37 C/5% CO2 for 4 hrs, 23 nL of compounds at 15 concentrations (from 5-48 columns) or positive control (from 1 to 4 columns) were transferred to the assay plates using a Pintool station. One uL of PK11195 (final concentration = 0.75 uM) was added, using a Flying Reagent Dispenser, inside each well. After a 23 hr incubation period at 37 C/5% CO2, 1 uL of CellTiter-Fluor reagent was added into each well of the assay plates using a Flying Reagent Dispenser. The fluorescence intensity in the plates was then measured using a ViewLux plate reader.
In general terms: qHTS replaces the single test concentration by a dilution series.
Take `CCCCCCCC[Si](OCC)(OCC)OCC`: the result was inactive.
The same measure, in the same setting: the result for `O=C(Oc1ccccc1C(=O)O)c1ccccc1O` reads “inactive”.
In the case of `COC(OC)C(C)c1ccccc1` (stereo not given), the molecule was classed as inactive.
Consider `CCOC(=O)C(C)(C)C`, for which the result was inactive.
For `CC(C)(C)c1ccc(C=O)cc1`, the outcome was inactive.
The same measure, in the same setting: the result for `Nc1ccc(S(=O)(=O)Nc2ccccn2)cc1` reads “inactive”; that for `Cc1c(C(C)C)c(=O)n(-c2ccccc2)n1C`, “inactive”.
Same read-out and setting: the result for `O=P(O)(O)OCC(O)CO` (stereo not given) reads “inactive”.
On the same count and under the same terms, the result for `COCCOCCOCCOC` reads “inactive”.
As to `CCC1COC(=O)O1` (stereo not given), the call was inactive.
`CC(=O)OCCCc1ccccc1`: the result was inactive.
For `NC(=O)NNC(N)=O`, the result was inactive.
Same read-out and setting: the result for `CCCCCC1Nc2cc(C(F)(F)F)c(S(N)(=O)=O)cc2S(=O)(=O)N1` (stereo not given) reads “inactive”.
The same measure, in the same setting: the result for `CC(C)COC(=O)COc1ccc(Cl)cc1Cl` reads “inactive”.
Still for that read-out and setting: the result for `C[C@H](CCC(=O)NCC(=O)O)[C@H]1CC[C@H]2[C@@H]3[C@H](O)C[C@@H]4C[C@H](O)CC[C@]4(C)[C@H]3C[C@H](O)[C@]12C` reads “inactive”; that for `O=C1NC2NC(=O)NC2N1` (stereo not given), “inactive”; that for `Cc1cc(C)cc([N+](=O)[O-])c1`, “inactive”.
Turning to `CC(C)COC(=O)CC(C(=O)OCC(C)C)S(=O)(=O)O` (stereo not given), the call was inactive.
On the same count and under the same terms, the result for `Cc1cccc(NC(=S)N(C)C)c1` reads “inactive”.
On to `O=C(O)Cc1cccc(-c2cc(CCCCCCc3ccc(O[C@H]4O[C@H](CO)[C@@H](O)[C@H](O)[C@@H]4O)c(-c4cccc(CC(=O)O)c4)c3)ccc2O[C@H]2O[C@H](CO)[C@@H](O)[C@H](O)[C@@H]2O)c1`, for which the viability change, negative = cytotoxic was 5.82% [at 0.349 µM].
Still for that read-out and setting: the result for `BrC/C=C/CBr` reads 0.935% [at 19 µM].
Take `C=CC(C)(O)CC/C=C(\C)CC` (stereo not given): the molecule was called inactive.
Still for that read-out and setting: the result for `CCN(CC)C(=O)C1CN2CCc3cc(OC)c(OC)cc3C2CC1OC(C)=O` (stereo not given) reads “inactive”; that for `O=C1OC(=O)c2ccccc21`, “inactive”.
As to `CC(=O)c1ccc2c(c1)CCCC2`, the molecule was called inactive.
On the same count and under the same terms, the result for `CC(C)(CO)[C@@H](O)C(=O)NCCCO` reads “inactive”; that for `O=C(c1ccc2c(c1)C(=O)OC2=O)c1ccc2c(c1)C(=O)OC2=O`, “inactive”.
In the case of `CC(C)CCC(=O)CCC(C)C`, the call was inactive.
Same read-out and setting: the result for `CC(C)SCc1ccco1` reads “inactive”; that for `O=[Si]=O`, “inactive”; that for `Cc1ccccc1N1CCN(CCc2nnc3n2CCCC3)CC1`, “inactive”.
As to `COCC(=O)Nc1c(I)c(C(=O)NCC(O)CO)c(I)c(C(=O)N(C)CC(O)CO)c1I` (stereo not given), the call was inactive.
Consider `CNC(=O)NC`, for which the result was inactive.
The same measure, in the same setting: the result for `C=C[Si](C)(C)O[Si](C)(C)C=C` reads “inactive”.
Same read-out and setting: the result for `C1=CCC(c2ccccc2)CC1` (stereo not given) reads “inactive”; that for `O=C1OC(=O)c2cc(Oc3ccc4c(c3)C(=O)OC4=O)ccc21`, “inactive”.
Still for that read-out and setting: the result for `CCN(CCO)c1cccc(C)c1` reads “inactive”.
Turning to `Cc1nc(C)nc(N2C[C@@H](C)N(c3ccnc([C@@H](C)O)n3)[C@@H](C)C2)n1`, the molecule was classed as inactive.
On to `CC(=O)Nc1ccc(C)cc1`, for which the call was inactive.
The same measure, in the same setting: the result for `FC(F)(F)/C(=N\OCC1OCCO1)c1ccc(Cl)cc1` reads “inactive”.
